Laboratory results published in PubChem BioAssay AID1159580 (chemical genetic matrix, 2015).
Where “and” joins values, the source holds several entries; their conditions need not be identical. Equal entries are not always repeated. Out of some 5,500 compounds screened, about 2,000 (36%) were called active. Inconclusive results (about 18%) are left out. Cut-off read from the data, not from the text of the source: active = normalized growth mostly below about 0.91 (no sharp cut-off); inconclusive = no clear call, values can overlap the other calls; inactive = mostly above about 0.92. This is one part of the list.

Assay: chemical genetic growth profiling, strain panel (AID 1159580);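 note: tested at 20 µM; growth read once vehicle control cultures reached saturation at 30 °C; 1 = growth at the plate median or of vehicle wells; lower values mean less growth of the strain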
Conditions: S. cerevisiae deletion strains, growth OD

Measured: normalized growth

COc1cc(C/C=C/c2ccccc2)c(OC)cc1O
inactive: locus YAL013W, strain DEP1, stronger effect = lower value 0.989 | locus YAL026C, strain drs2, stronger effect = lower value 0.936 | locus YAL030W, strain snc1, stronger effect = lower value 0.956 | locus YBL061C, strain skt5, stronger effect = lower value 0.964 | locus YBR009C, strain hhf1, stronger effect = lower value 0.969 | locus YBR021W, strain FUR4, stronger effect = lower value 1.04 | locus YBR023C, strain chs3, stronger effect = lower value 0.95 | locus YBR171W, strain sec66, stronger effect = lower value 0.962 | locus YBR229C, strain ROT2, stronger effect = lower value 0.979 | locus YBR231C, strain swc5, stronger effect = lower value 0.942 | locus YBR279W, strain paf1, stronger effect = lower value 0.95 | locus YCL011C, strain gbp2, stronger effect = lower value 0.936 | locus YCL016C, strain dcc1, stronger effect = lower value 0.944 | locus YCL029C, strain bik1, stronger effect = lower value 0.962 | locus YCL061C, strain MRC1, stronger effect = lower value 0.967 | locus YCL069W, strain vba3, stronger effect = lower value 0.98 | locus YCR088W, strain abp1, stronger effect = lower value 0.958 | locus YDL005C, strain med2, stronger effect = lower value 0.948 | locus YDL035C, strain GPR1, stronger effect = lower value 1.04 | locus YDL040C, strain nat1, stronger effect = lower value 0.973 | locus YDL074C, strain BRE1, stronger effect = lower value 1.01 | locus YDL101C, strain DUN1, stronger effect = lower value 0.951 | locus YDL185W, strain tfp1, stronger effect = lower value 0.932 | locus YDL192W, strain arf1, stronger effect = lower value 0.982 | locus YDR001C, strain nth1, stronger effect = lower value 0.966 | locus YDR069C, strain doa4, stronger effect = lower value 0.943 | locus YDR101C, strain arx1, stronger effect = lower value 1.03 | locus YDR137W, strain rgp1, stronger effect = lower value 0.939 | locus YDR159W, strain sac3, stronger effect = lower value 1 | locus YDR162C, strain NBP2, stronger effect = lower value 0.993 | locus YDR195W, strain ref2 1 | locus YDR297W, strain sur2, stronger effect = lower value 0.955 | locus YDR318W, strain mcm21, stronger effect = lower value 0.989 | locus YDR334W, strain swr1, stronger effect = lower value 0.941 | locus YDR335W, strain msn5, stronger effect = lower value 0.95 | locus YDR388W, stronger effect = lower value 0.947 | locus YDR502C, strain sam2, stronger effect = lower value 0.964 | locus YEL003W, strain gim4, stronger effect = lower value 0.959 | locus YEL037C, strain rad23, stronger effect = lower value 0.958 | locus YEL061C, strain CIN8 (second series), stronger effect = lower value 0.96 | locus YEL061C, strain CIN8, stronger effect = lower value 0.968 | locus YER015W, strain faa2, stronger effect = lower value 0.935 | locus YER016W, strain bim1, stronger effect = lower value 0.961 | locus YER110C, stronger effect = lower value 0.924 | locus YER111C, strain swi4, stronger effect = lower value 0.978 | locus YER155C, strain BEM2 (second series), stronger effect = lower value 0.915 | locus YER155C, strain BEM2, stronger effect = lower value 0.96 | locus YER167W, strain BCK2, stronger effect = lower value 0.968 | locus YFR010W, strain ubp6, stronger effect = lower value 0.944 | locus YGL078C, strain dbp3, stronger effect = lower value 0.994 | locus YGL086W, strain mad1, stronger effect = lower value 0.986 | locus YGL167C, strain pmr1, stronger effect = lower value 0.943 | locus YGL173C, strain kem1, stronger effect = lower value 0.977 | locus YGL227W, strain vid30, stronger effect = lower value 0.973 | locus YGL240W, strain doc1, stronger effect = lower value 0.939 | locus YGL248W, strain PDE1, stronger effect = lower value 0.967 | locus YGL253W, strain hxk2, stronger effect = lower value 0.971 | locus YGR078C, strain PAC10, stronger effect = lower value 0.964 | locus YGR135W, strain pre9, stronger effect = lower value 0.95 | locus YGR229C, strain SMI1, stronger effect = lower value 1.01 | locus YGR252W, strain gcn5, stronger effect = lower value 1.1 | locus YHR013C, strain ard1, stronger effect = lower value 0.926 | locus YHR027C, strain rpn1, stronger effect = lower value 0.945 | locus YHR030C, strain SLT2, stronger effect = lower value 0.963 and 1.06 | locus YHR079C, strain IRE1 (second series), stronger effect = lower value 0.968 | locus YHR079C, strain IRE1, stronger effect = lower value 1.04 | locus YHR094C, strain hxt1, stronger effect = lower value 0.961 | locus YHR129C, strain ARP1, stronger effect = lower value 0.966 | locus YHR142W, strain chs7, stronger effect = lower value 0.919 | locus YHR200W, strain rpn10, stronger effect = lower value 0.983 | locus YIL066C, strain RNR3, stronger effect = lower value 0.971 | locus YIL073C, strain SPO22, stronger effect = lower value 0.938 | locus YIL125W, strain kgd1, stronger effect = lower value 0.979 | locus YIR030C, strain dcg1, stronger effect = lower value 0.956 | locus YJL092W, strain hpr5, stronger effect = lower value 0.957 | locus YJL095W, strain BCK1 (second series), stronger effect = lower value 0.95 | locus YJL095W, strain BCK1, stronger effect = lower value 0.935 and 1.06 | locus YJL115W, strain asf1, stronger effect = lower value 0.939 | locus YJL129C, strain trk1, stronger effect = lower value 0.949 | locus YJL134W, strain LCB3, stronger effect = lower value 0.964 | locus YJL154C, strain vps35, stronger effect = lower value 0.959 | locus YJL164C, strain tpk1, stronger effect = lower value 0.929 | locus YJL166W, strain qcr8, stronger effect = lower value 0.955 | locus YJL168C, strain set2, stronger effect = lower value 0.965 | locus YJL187C, strain SWE1 (second series), stronger effect = lower value 0.967 | locus YJL187C, strain SWE1, stronger effect = lower value 0.954 | locus YJR043C, strain POL32, stronger effect = lower value 1.08
active: locus YAL021C, strain ccr4, stronger effect = lower value 0.901 | locus YDR392W, strain spt3, stronger effect = lower value 0.721
